Results: the supplement of paper PMC10849652
The full data set covers some 8,800 targets. This sample favours those with a hit. About 0.5% of all pairs of compound and target were hits.

Key:
Experiment in all cases: log2 fold change, soluble protein after heating vs DMSO (PISA); higher = thermal stabilisation; K562 lysate, 10 uM; active = over 0.2 and 3.5 SD of the protein, either way, in both replicates (recomputed)
lapatinib = compound: CS(=O)(=O)CCNCc1ccc(-c2ccc3ncnc(Nc4ccc(OCc5cccc(F)c5)c(Cl)c4)c3c2)o1 [lapatinib]
How it was run: (§1)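 Thermal stability, expressed as log-two fold change relative to solvent controls, is given from duplicates. Crude K562 extract in PBS pH 7.4 with 1 mM MgCl2, at 1 mg/mL protein, was treated with 10 μM compound for 30 min and heated in aliquots for 3 min across 48°C-58°C. After pooling, adjustment to 0.5% NP-40 at 4°C and centrifugation at 21,000xg for 90 min, supernatant protein was measured by TMTpro 16plex LC-MS/MS with channel sums equalised.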

pictilisib = compound: CS(=O)(=O)N1CCN(Cc2cc3nc(-c4cccc5[nH]ncc45)nc(N4CCOCC4)c3s2)CC1 [pictilisib]
How it was run: as §1

crizotinib = compound: C[C@@H](Oc1cc(-c2cnn(C3CCNCC3)c2)cnc1N)c1c(Cl)ccc(F)c1Cl [crizotinib]
How it was run: as §1

[1] = compound: C[C@H](C1=CC=C(C=C1)C(=O)NC2=C3C=CNC3=NC=C2)N
How it was run: as §1

duvelisib = compound: C[C@H](Nc1ncnc2nc[nH]c12)c1cc2cccc(Cl)c2c(=O)n1-c1ccccc1 [duvelisib]
How it was run: as §1

gandotinib = compound: Cc1cc(Nc2cc(CN3CCOCC3)c3nc(C)c(Cc4ccc(Cl)cc4F)n3n2)n[nH]1 [gandotinib]
How it was run: as §1

tozasertib = compound: Cc1cc(Nc2cc(N3CCN(C)CC3)nc(Sc3ccc(NC(=O)C4CC4)cc3)n2)n[nH]1 [tozasertib]
How it was run: as §1

doramapimod = compound: Cc1ccc(-n2nc(C(C)(C)C)cc2NC(=O)Nc2ccc(OCCN3CCOCC3)c3ccccc23)cc1 [doramapimod]
How it was run: as §1

bafetinib = compound: Cc1ccc(NC(=O)c2ccc(CN3CC[C@H](N(C)C)C3)c(C(F)(F)F)c2)cc1Nc1nccc(-c2cncnc2)n1 [bafetinib]
How it was run: as §1

[2] = compound: Cc1cccc(CC(=O)N2CCc3c2ccc(-c2cn(C)c4ncnc(N)c24)c3F)n1
How it was run: as §1

nilotinib = compound: Cc1cn(-c2cc(NC(=O)c3ccc(C)c(Nc4nccc(-c5cccnc5)n4)c3)cc(C(F)(F)F)c2)cn1 [nilotinib]
How it was run: as §1

[3] = compound: Cc1nc(Nc2n[nH]c3c2CN(C(=O)N[C@H](CN(C)C)c2ccccc2)C3(C)C)c2sccc2n1
How it was run: as §1

dasatinib = compound: Cc1nc(Nc2ncc(C(=O)Nc3c(C)cccc3Cl)s2)cc(N2CCN(CCO)CC2)n1 [dasatinib]
How it was run: as §1

[4] = compound: Cc1ncc(-c2ccnc(Nc3ccc(S(C)(=O)=O)cc3)n2)n1C(C)C
How it was run: as §1

[5] = compound: Cn1cc(-c2ccc3c(c2)CCN3C(=O)Cc2cccc(C(F)(F)F)c2)c2c(N)ncnc21
How it was run: as §1

quisinostat = compound: Cn1cc(CNCC2CCN(c3ncc(C(=O)NO)cn3)CC2)c2ccccc21 [quisinostat]
How it was run: as §1

tipifarnib = compound: Cn1cncc1[C@@](N)(c1ccc(Cl)cc1)c1ccc2c(c1)c(-c1cccc(Cl)c1)cc(=O)n2C [tipifarnib]
How it was run: as §1

[6] = compound: NC(=O)Nc1cc(-c2cccc(F)c2)sc1C(=O)N[C@H]1CCCNC1
How it was run: as §1

[7] = compound: NC(=O)c1cnc(N[C@@H]2CCCC[C@@H]2N)nc1Nc1cccc(-n2nccn2)c1
How it was run: as §1

[8] = compound: NC1(c2ccc(-c3nc4ccn5c(=O)[nH]nc5c4cc3-c3ccccc3)cc2)CCC1
How it was run: as §1

Measured: log2 fold change

WDR91 (UniProt A4D1P6)
UniProt A4D1P6, sequence (A4D1P6 whole entry, looked up): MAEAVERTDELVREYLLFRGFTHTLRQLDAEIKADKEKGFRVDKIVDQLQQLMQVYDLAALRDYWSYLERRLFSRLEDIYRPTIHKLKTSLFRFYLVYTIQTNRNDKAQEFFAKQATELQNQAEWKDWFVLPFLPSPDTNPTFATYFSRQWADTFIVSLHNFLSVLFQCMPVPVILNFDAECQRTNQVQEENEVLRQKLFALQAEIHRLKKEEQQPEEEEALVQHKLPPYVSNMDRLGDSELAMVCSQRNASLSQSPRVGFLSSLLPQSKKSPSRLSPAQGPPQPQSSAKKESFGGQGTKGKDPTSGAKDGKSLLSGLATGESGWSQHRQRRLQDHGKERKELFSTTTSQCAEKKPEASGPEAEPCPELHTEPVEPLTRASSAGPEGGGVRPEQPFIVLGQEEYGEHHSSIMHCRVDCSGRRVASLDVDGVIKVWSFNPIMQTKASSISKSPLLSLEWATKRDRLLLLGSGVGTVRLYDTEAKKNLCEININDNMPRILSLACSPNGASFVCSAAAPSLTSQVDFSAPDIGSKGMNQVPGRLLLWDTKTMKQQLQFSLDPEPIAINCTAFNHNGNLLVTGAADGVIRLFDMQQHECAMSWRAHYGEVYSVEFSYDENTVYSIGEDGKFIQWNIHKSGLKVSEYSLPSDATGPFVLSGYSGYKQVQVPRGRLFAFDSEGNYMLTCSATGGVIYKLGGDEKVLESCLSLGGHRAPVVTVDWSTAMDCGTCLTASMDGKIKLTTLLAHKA
inactive: lapatinib -0.003 | pictilisib -0.012 | crizotinib -0.009 | [1] -0.001 | duvelisib 0.002 | gandotinib 0.048 | tozasertib 0 | doramapimod 0.038 | bafetinib -0.05 | [2] 0.052 | nilotinib -0.051 | [3] -0.025 | dasatinib -0.039 | [4] -0.01 | [5] 0.056 | quisinostat 0.005 | tipifarnib 0.014 | [6] -0.009 | [7] -0.004 | [8] 0.011

VAMP2 (UniProt P63027)
UniProt P63027, sequence (P63027 whole entry, looked up): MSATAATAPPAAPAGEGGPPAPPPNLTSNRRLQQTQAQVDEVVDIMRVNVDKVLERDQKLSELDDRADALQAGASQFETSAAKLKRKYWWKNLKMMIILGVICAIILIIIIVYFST
inactive: lapatinib 0.045 | pictilisib -0.05 | crizotinib 0.105 | [1] 0.062 | duvelisib 0.051 | gandotinib -0.057 | tozasertib 0.074 | doramapimod -0.083 | bafetinib -0.002 | [2] -0.147 | nilotinib -0.034 | [3] 0.034 | dasatinib 0.002 | [4] 0.066 | [5] -0.009 | quisinostat 0.262 | tipifarnib 0.041 | [6] -0.027 | [7] 0.019 | [8] 0.067

ZC2HC1A (UniProt Q96GY0)
inactive: lapatinib 0.004 | pictilisib 0.056 | crizotinib -0.009 | [1] -0.082 | duvelisib 0 | gandotinib 0.053 | tozasertib 0.007 | doramapimod -0.021 | bafetinib 0.052 | [2] 0.103 | nilotinib 0 | [3] 0.005 | dasatinib -0.085 | [4] 0.002 | [5] 0.1 | quisinostat -0.082 | tipifarnib -0.02 | [6] -0.014 | [7] 0.04 | [8] -0.092

USP48 isoform 8 (UniProt Q86UV5)
inactive: lapatinib -0.01 | pictilisib -0.001 | crizotinib -0.022 | [1] -0.006 | duvelisib -0.001 | gandotinib -0.044 | tozasertib 0.008 | doramapimod 0.024 | bafetinib -0.027 | [2] 0.034 | nilotinib 0.018 | [3] 0.008 | dasatinib 0.001 | [4] 0 | [5] 0.015 | quisinostat -0.04 | tipifarnib -0.011 | [6] 0.008 | [7] -0.001 | [8] -0.024

WDR41 (UniProt Q9HAD4)
UniProt Q9HAD4, sequence (Q9HAD4 whole entry, looked up): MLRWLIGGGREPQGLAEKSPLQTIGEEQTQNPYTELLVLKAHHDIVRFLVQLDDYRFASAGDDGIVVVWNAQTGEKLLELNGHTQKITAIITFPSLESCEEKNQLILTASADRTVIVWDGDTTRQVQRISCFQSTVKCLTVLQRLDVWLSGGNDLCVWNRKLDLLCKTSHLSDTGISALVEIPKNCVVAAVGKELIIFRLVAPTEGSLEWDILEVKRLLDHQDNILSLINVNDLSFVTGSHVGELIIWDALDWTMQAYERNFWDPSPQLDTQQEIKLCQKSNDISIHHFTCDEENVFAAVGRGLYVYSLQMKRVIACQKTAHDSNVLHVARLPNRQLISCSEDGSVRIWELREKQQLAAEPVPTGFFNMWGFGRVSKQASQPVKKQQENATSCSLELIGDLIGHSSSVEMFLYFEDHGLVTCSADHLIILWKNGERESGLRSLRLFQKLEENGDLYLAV
active: doramapimod 0.241
inactive: lapatinib 0.013 | pictilisib 0.099 | crizotinib 0.022 | [1] -0.037 | duvelisib -0.026 | gandotinib 0.149 | tozasertib -0.069 | bafetinib -0.065 | [2] 0.126 | nilotinib -0.012 | [3] -0.023 | dasatinib 0.028 | [4] -0.011 | [5] 0.005 | quisinostat -0.036 | tipifarnib -0.077 | [6] -0.009 | [7] -0.032 | [8] -0.017

XPO6 (UniProt Q96QU8)
inactive: lapatinib -0.012 | pictilisib -0.069 | crizotinib -0.086 | [1] -0.158 | duvelisib 0.06 | gandotinib 0.005 | tozasertib 0.072 | doramapimod 0.034 | bafetinib -0.105 | [2] 0.175 | nilotinib 0.005 | [3] 0.027 | dasatinib -0.008 | [4] -0.054 | [5] -0.026 | quisinostat -0.123 | tipifarnib -0.018 | [6] 0.078 | [7] 0.033 | [8] -0.04

ZNF318 (UniProt Q5VUA4)
inactive: lapatinib 0.031 | pictilisib 0.059 | crizotinib 0.023 | [1] -0.008 | duvelisib 0.046 | gandotinib -0.021 | tozasertib -0.019 | doramapimod -0.01 | bafetinib -0.086 | [2] 0.112 | nilotinib 0.043 | [3] -0.05 | dasatinib -0.104 | [4] -0.034 | [5] -0.002 | quisinostat 0.088 | tipifarnib -0.065 | [6] -0.004 | [7] -0.078 | [8] -0.028

WDR36 (UniProt Q8NI36)
inactive: lapatinib 0.013 | pictilisib -0.008 | crizotinib -0.02 | [1] 0.024 | duvelisib 0.016 | gandotinib -0.097 | tozasertib 0.017 | doramapimod 0.061 | bafetinib 0.005 | [2] -0.004 | nilotinib 0.003 | [3] -0.015 | dasatinib 0.012 | [4] 0.002 | [5] 0.025 | quisinostat -0.014 | tipifarnib -0.002 | [6] 0.03 | [7] -0.004 | [8] -0.01

XPNPEP1 isoform 3 (UniProt Q9NQW7)
inactive: lapatinib -0.017 | pictilisib -0.02 | crizotinib -0.008 | [1] 0.001 | duvelisib 0.049 | gandotinib 0.002 | tozasertib -0.024 | doramapimod -0.003 | bafetinib -0.021 | [2] 0.018 | nilotinib 0.022 | [3] 0.016 | dasatinib -0.049 | [4] -0.004 | [5] 0.014 | quisinostat 0.024 | tipifarnib 0.011 | [6] 0.007 | [7] -0.005 | [8] -0.023

UQCRC2 (UniProt P22695)
UniProt P22695, sequence (P22695 whole entry, looked up): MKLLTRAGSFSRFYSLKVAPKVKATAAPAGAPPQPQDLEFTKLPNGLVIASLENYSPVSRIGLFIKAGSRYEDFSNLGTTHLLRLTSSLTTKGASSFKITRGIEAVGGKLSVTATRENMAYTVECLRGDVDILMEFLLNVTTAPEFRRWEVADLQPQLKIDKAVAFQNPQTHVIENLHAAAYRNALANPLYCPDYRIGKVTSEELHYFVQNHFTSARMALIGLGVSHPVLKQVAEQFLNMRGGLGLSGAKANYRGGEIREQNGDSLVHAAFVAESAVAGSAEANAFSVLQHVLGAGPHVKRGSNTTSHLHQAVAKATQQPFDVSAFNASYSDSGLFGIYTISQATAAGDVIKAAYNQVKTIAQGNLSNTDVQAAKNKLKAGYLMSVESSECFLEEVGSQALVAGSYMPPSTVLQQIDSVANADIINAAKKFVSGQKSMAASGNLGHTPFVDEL
inactive: lapatinib -0.04 | pictilisib -0.008 | crizotinib 0.019 | [1] -0.011 | duvelisib 0.001 | gandotinib -0.004 | tozasertib -0.025 | doramapimod -0.027 | bafetinib -0.05 | [2] -0.007 | nilotinib 0.034 | [3] -0.028 | dasatinib 0 | [4] 0.004 | [5] -0.043 | quisinostat 0.007 | tipifarnib -0.011 | [6] 0.02 | [7] -0.008 | [8] 0.011

WDR7 (UniProt Q9Y4E6)
UniProt Q9Y4E6, sequence (Q9Y4E6 whole entry, looked up): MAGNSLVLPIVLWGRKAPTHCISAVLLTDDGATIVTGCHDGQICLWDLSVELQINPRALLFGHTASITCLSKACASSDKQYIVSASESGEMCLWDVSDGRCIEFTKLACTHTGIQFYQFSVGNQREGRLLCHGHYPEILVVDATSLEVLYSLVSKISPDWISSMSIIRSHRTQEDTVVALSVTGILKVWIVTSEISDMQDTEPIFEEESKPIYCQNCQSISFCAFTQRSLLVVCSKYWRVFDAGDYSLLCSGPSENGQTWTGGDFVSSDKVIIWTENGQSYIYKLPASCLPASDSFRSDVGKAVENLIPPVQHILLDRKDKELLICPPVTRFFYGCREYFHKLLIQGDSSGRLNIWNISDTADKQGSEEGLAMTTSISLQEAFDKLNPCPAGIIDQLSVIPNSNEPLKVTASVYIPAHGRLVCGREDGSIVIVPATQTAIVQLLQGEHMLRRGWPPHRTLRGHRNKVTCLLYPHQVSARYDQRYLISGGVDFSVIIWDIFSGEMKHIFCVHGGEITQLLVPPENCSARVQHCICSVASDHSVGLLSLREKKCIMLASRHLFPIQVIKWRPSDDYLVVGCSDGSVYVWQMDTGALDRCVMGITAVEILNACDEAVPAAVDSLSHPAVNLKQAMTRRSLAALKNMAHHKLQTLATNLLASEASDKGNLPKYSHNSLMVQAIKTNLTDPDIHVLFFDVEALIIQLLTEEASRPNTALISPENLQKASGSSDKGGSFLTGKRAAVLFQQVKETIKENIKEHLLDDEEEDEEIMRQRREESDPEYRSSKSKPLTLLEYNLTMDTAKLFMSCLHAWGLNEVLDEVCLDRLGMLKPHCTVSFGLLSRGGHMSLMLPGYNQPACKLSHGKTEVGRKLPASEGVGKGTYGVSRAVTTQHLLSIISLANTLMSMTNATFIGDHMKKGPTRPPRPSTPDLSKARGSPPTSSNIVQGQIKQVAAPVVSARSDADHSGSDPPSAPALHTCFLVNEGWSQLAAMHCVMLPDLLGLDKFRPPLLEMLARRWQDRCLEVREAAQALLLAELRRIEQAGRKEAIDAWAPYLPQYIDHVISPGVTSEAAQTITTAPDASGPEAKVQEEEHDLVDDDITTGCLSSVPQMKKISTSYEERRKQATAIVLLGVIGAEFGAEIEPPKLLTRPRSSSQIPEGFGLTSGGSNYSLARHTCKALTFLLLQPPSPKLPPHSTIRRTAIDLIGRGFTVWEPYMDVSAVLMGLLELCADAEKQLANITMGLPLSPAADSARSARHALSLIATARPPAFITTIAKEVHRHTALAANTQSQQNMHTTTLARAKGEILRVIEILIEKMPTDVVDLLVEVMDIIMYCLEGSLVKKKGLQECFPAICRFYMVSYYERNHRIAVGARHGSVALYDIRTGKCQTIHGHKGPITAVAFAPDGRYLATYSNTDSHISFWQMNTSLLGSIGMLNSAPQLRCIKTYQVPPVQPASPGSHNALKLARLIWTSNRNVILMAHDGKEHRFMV
inactive: lapatinib -0.029 | pictilisib -0.037 | crizotinib -0.058 | [1] -0.076 | duvelisib -0.008 | gandotinib 0.014 | tozasertib -0.012 | doramapimod 0.043 | bafetinib -0.04 | [2] 0.085 | nilotinib 0.001 | [3] -0.018 | dasatinib -0.088 | [4] -0.011 | [5] 0.003 | quisinostat -0.016 | tipifarnib -0.032 | [6] 0.014 | [7] 0.007 | [8] -0.03

XPO1 (UniProt O14980)
UniProt O14980, sequence (O14980 whole entry, looked up): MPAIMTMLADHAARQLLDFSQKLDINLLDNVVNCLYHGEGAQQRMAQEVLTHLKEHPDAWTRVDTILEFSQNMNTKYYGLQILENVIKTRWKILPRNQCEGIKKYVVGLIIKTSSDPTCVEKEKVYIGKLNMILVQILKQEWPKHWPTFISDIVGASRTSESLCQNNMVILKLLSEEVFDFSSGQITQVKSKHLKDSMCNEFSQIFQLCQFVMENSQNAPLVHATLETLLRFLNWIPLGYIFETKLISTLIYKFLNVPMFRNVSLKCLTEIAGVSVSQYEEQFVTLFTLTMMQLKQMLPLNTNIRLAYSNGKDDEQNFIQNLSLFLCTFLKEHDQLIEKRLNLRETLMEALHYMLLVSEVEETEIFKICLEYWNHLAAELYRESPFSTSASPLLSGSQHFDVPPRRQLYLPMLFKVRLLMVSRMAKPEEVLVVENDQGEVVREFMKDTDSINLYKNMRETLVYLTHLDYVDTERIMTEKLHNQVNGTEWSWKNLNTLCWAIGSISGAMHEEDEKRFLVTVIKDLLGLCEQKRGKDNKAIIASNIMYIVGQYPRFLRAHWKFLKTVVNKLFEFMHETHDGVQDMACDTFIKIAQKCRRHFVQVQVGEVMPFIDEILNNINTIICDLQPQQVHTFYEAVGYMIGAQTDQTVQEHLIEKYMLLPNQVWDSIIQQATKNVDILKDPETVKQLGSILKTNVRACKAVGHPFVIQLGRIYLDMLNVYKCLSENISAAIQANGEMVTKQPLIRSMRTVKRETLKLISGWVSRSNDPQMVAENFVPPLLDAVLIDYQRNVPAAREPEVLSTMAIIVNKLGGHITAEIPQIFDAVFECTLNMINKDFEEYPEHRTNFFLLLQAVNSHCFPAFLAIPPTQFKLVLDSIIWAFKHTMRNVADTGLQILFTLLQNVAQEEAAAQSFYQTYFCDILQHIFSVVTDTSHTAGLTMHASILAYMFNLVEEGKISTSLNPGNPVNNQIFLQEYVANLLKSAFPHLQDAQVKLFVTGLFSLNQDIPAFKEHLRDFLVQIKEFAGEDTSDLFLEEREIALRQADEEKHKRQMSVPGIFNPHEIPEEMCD
inactive: lapatinib -0.039 | pictilisib 0 | crizotinib -0.034 | [1] -0.037 | duvelisib -0.026 | gandotinib -0.043 | tozasertib 0.021 | doramapimod -0.001 | bafetinib -0.02 | [2] 0.07 | nilotinib 0.011 | [3] -0.011 | dasatinib -0.038 | [4] -0.014 | [5] 0.021 | quisinostat -0.007 | tipifarnib -0.009 | [6] 0.021 | [7] 0.011 | [8] 0.006

VPS11 (UniProt Q9H270)
inactive: lapatinib -0.025 | pictilisib -0.027 | crizotinib -0.029 | [1] -0.008 | duvelisib -0.04 | gandotinib -0.083 | tozasertib 0.024 | doramapimod 0.039 | bafetinib -0.077 | [2] 0.065 | nilotinib -0.007 | [3] -0.008 | dasatinib -0.003 | [4] -0.018 | [5] -0.002 | quisinostat -0.055 | tipifarnib -0.002 | [6] 0.06 | [7] -0.003 | [8] 0.003

ZMYM2 (UniProt Q9UBW7)
inactive: lapatinib 0.028 | pictilisib -0.147 | crizotinib -0.079 | [1] 0.098 | duvelisib 0.028 | gandotinib -0.329 | tozasertib 0.046 | doramapimod 0.041 | bafetinib -0.024 | [2] -0.084 | nilotinib -0.04 | [3] 0.001 | dasatinib -0.023 | [4] -0.007 | [5] 0.035 | quisinostat -0.082 | tipifarnib 0.08 | [6] 0.056 | [7] 0.099 | [8] -0.033

WAC (UniProt Q9BTA9)
UniProt Q9BTA9, sequence (Q9BTA9 whole entry, looked up): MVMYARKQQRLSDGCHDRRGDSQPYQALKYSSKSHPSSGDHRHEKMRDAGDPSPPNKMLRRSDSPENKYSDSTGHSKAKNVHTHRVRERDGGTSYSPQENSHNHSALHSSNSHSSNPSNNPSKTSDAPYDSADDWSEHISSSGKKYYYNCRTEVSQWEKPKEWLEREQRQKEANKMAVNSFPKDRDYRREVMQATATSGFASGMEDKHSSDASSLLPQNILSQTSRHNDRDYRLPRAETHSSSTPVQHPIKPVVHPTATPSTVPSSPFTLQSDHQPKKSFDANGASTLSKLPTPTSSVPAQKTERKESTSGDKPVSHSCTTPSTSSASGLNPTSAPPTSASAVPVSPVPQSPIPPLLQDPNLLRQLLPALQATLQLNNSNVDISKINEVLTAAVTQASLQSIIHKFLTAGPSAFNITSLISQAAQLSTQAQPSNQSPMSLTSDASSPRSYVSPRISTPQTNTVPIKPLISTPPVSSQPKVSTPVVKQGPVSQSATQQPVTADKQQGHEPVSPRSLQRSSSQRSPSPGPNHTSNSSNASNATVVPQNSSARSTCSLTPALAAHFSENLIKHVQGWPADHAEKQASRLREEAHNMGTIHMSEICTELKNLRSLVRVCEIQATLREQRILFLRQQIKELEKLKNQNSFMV
inactive: lapatinib 0.005 | pictilisib -0.04 | crizotinib 0.018 | [1] 0 | duvelisib -0.005 | gandotinib -0.014 | tozasertib 0.004 | doramapimod -0.031 | bafetinib -0.057 | [2] 0.043 | nilotinib -0.012 | [3] -0.001 | dasatinib -0.038 | [4] -0.019 | [5] 0.002 | quisinostat -0.029 | tipifarnib 0 | [6] 0.019 | [7] -0.01 | [8] 0.004
